# From the OligoGym collection
# Biological target: ARL4D
# Test: pooled miR-30 sensor sort-seq; sequence = guide strand
# Details: shRNA
# Also: reference of the scale not given here.
row,Sequence,sensor-assay potency score (higher = more potent)
1,TTGTTGGCCAGCACCAGCACTG,-0.806
2,TGGAAGGTGATGCCACGCGATC,-1.76
3,TATAAGAGCGCCACAGTGGTCG,-0.158
4,AACACTAGACCGTCTGTCCGGC,-0.396
5,TCCTCTTGAGGATCATCTCATA,-1.96
6,AAGAGCGCCACAGTGGTCGCAG,-0.161
7,TTCTCGGTGTTGAAGCCTTTGG,-1.06
8,AACTCCTTGAACTTGAGGCGGT,-0.138
9,TTGCACATGAGTGAGAGTGGCG,-0.774
10,ACACTCTGGACAAACTCCTTGA,-0.682
11,AGACCGTCCACAGCGCTGCAGC,-1.79
12,AAACTCCTTGAACTTGAGGCGG,-0.934
13,TTCGGTGCAACTCCACCTTGGC,0.0163
14,TCGGTGTTGAAGCCTTTGGTGG,-1.59
15,TACGTCTCCACAGTCCTGCAGC,-0.421

# Biological target: ARL8B
# Test: as above
# Details: shRNA
row,Sequence,sensor-assay potency score (higher = more potent)
1,TAATTCTAGGATTATAGCCAAG,-1.33
2,TTTCACGATCTGCAGCATCTAT,-0.778
3,TAAACAATAGCATTGACTCCTC,-0.391
4,TTTATCTAGAAGATTATGTAGC,0.313
5,TTTCCAAGCACTAGCACTGGAA,-1.03
6,TATCATGTAAACAATAGCATTG,-1.05
7,TTACCTTTAGTTACCTTCCTCA,0.244
8,TTTCGGGAAGCTTCTATCTTTT,-1.11
9,TGTGATATCTATATTATCCTTT,0.458
10,TTTCTCTATCCTGAATAGCAGA,-1.1
11,TATCTTCACTGAATTGACCTGA,0.755
12,TTGAATAGCAGCAAATTTCTCT,0.213

# Biological target: ARPC1A
# Test: as above
# Details: shRNA
row,Sequence,sensor-assay potency score (higher = more potent)
1,TTTAATGTGCTTGCTCACCCAC,-0.282
2,TTGAGTGATGCTATTCTGGTGC,0.522
3,TAACAAACAGAAATGAGTCGTG,0.708
4,TATTCAAACAAAACCACACGGC,-0.11
5,TTGGCTTCCAAACACCATCTTT,-0.586
6,TCTGAGACAAATGACACACTTA,0.156
7,TTTGGAATATCTAACTTGGAGA,-0.835
8,TTTTGGAATATCTAACTTGGAG,-0.944
9,ATTTGAAGTCACATGATCCTGC,0.383
10,AAATTTGCGACAATCTTGCTTG,-0.036
11,TATAGATGTGCACTTCGTGATT,-0.958
12,TGAAGTCACATGATCCTGCTGC,0.622
